The supplement of paper PMC6555819

Legend:
Test in all cases: PBM binding z-score (relative to random genomic background probes); higher = stronger binding; sequences stand for … in GC…GCGATTGACAGCGTAGAATGAAGG
[1] = system: FXR:RXRa (NR concentration 270 nM, RXRa partner concentration 90 nM)
Outline: (§1)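 Binding z-scores were set against random background probes. The data came from custom Agilent 4×180K protein-binding microarrays carrying double-stranded probes with 34-nt variable regions, incubated 1 h with ligand-free nuclear receptor dimers. Partner-specific antibodies detected binding, and scanned fluorescence was regression-normalized.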

[2] = system: LXRa:RXRa (NR concentration 270 nM, RXRa partner concentration 90 nM)
Outline: as §1

[3] = system: LXRa homodimer (NR concentration 270 nM)
Outline: as §1

[4] = system: LXRb:RXRa (NR concentration 270 nM, RXRa partner concentration 90 nM)
Outline: as §1

[5] = system: LXRb homodimer (NR concentration 270 nM)
Outline: as §1

[6] = system: PPARa:RXRa (NR concentration 270 nM, RXRa partner concentration 90 nM)
Outline: as §1

[7] = system: PPARg:RXRa (NR concentration 180 nM, RXRa partner concentration 90 nM)
Outline: as §1

[8] = system: PPARg:RXRa 270nM:90nM, anti-RXR (NR concentration 270 nM, RXRa partner concentration 90 nM)
Outline: as §1

[9] = system: PPARg:RXRa 30nM:10nM, anti-RXR (NR concentration 30 nM, RXRa partner concentration 10 nM)
Outline: as §1

[10] = system: PPARg:RXRa 90nM:30nM, anti-RXR (NR concentration 90 nM, RXRa partner concentration 30 nM)
Outline: as §1

[11] = system: PPARg:RXRa DBDmut IVT, anti-RXR (DBD mutation: RXRa K156A/R161A, NR concentration 270 nM, RXRa partner concentration 90 nM)
Outline: as §1

[12] = system: PPARg:RXRa IVT, anti-PPARg (NR concentration 270 nM, RXRa partner concentration 90 nM)
Outline: as §1

[13] = system: PPARg DBDmut:RXRa IVT, anti-PPARg (DBD mutation: PPARg1 K132A/R137A, NR concentration 270 nM, RXRa partner concentration 90 nM)
Outline: as §1

[14] = system: PPARg DBDmut IVT, anti-PPARg (DBD mutation: PPARg1 K132A/R137A, NR concentration 270 nM)
Outline: as §1

[15] = system: PPARg homodimer (NR concentration 180 nM)
Outline: as §1

[16] = system: PXR:RXRa (NR concentration 270 nM, RXRa partner concentration 90 nM)
Outline: as §1

[17] = system: PXR homodimer (NR concentration 270 nM)
Outline: as §1

[18] = system: RARa:RXR (NR concentration 270 nM, RXRa partner concentration 90 nM)
Outline: as §1

[19] = system: RARa homodimer (NR concentration 270 nM)
Outline: as §1

[20] = system: RARb:RXRa (NR concentration 270 nM, RXRa partner concentration 90 nM)
Outline: as §1

Sequence	PBM binding z-score [1]	PBM binding z-score [2]	PBM binding z-score [3]	PBM binding z-score [4]	PBM binding z-score [5]	PBM binding z-score [6]	PBM binding z-score [7]	PBM binding z-score [8]	PBM binding z-score [9]	PBM binding z-score [10]	PBM binding z-score [11]	PBM binding z-score [12]	PBM binding z-score [13]	PBM binding z-score [14]	PBM binding z-score [15]	PBM binding z-score [16]	PBM binding z-score [17]	PBM binding z-score [18]	PBM binding z-score [19]	PBM binding z-score [20]
CCTACTAGGCCAAGGTCATTGATCAGTCAAAGCA	3.42	3.71	2.03	3.21	0.097	4.66	4.96	4.59	2.19	4.42	5.34	4.8	0.0145	0.199	1.67	3.52	1.98	3.68	0.849	3.62
TCTGTTAGGTCAACGATGGTCAGCTAATCTGCTA	4.02	3.8	0.814	2.6	1.88	3.76	2.17	3.13	3.15	3.12	3.53	4	2.9	2.09	2.86	2.43	0.247	3.28	1.58	4.37
GGAACGAGGGCCAAGTTGATAGCATCTGTCGACG	-0.236	-0.341	-0.454	-0.778	-0.949	0.213	0.734	1.4	0.144	0.913	0.254	-0.0508	-1.09	-0.973	-0.0593	-0.242	-0.456	-0.293	-0.285	0.806
CCGACTGGGACAAAGGTTACCATACTCAGTACGA	0.993	1.51	0.114	1.8	-0.631	4.69	9.69	8.78	8.13	10.5	3.26	5.21	0.234	0.111	1.47	1.51	-0.265	2.39	0.207	2.03
TAGCCTAGGACATTGGGCCAGTATAGTACGCATC	-0.399	-0.701	-0.544	-0.775	-0.541	-0.477	0.608	-0.283	-0.241	-0.224	-0.0779	0.309	-0.136	-0.693	-0.568	-0.674	-0.291	-0.557	-0.0644	-0.123
ATACCAAGGTGCTCGTGAGGTCGTTGATACTAAC	0.689	0.535	0.19	0.834	-0.238	0.836	0.126	-0.218	-0.413	-0.131	-0.245	0.0535	0.246	0.215	0.541	2.27	0.582	1.85	-0.377	0.57
CGAACTAGGTCATTAACAGGACAGTGAATAGTAA	3.27	2.59	0.8	1.88	-0.0794	4.12	7.01	5.93	3.43	5.45	8.02	7.96	3.04	1.69	2.06	1.28	0.557	1.97	0.792	3.27
GGAACGAGGGCACGTTGATAGCAGAGTTTGATGG	0.419	0.105	-0.441	0.08	-0.424	1.67	1.7	1.56	0.331	1.19	4.33	3.73	0.361	-0.223	-0.0757	0.508	-0.125	0.282	-0.225	2.37
ATATGTAGGTTGGCTGGGGTCATTCAGACTAGGC	4.06	3.56	2.01	4.28	2.04	4.46	2.66	3.18	0.972	1.89	2.56	2.75	1.35	1.7	2.57	5.98	4.44	5.69	0.758	2.62
TCATACAGGTAAATGCTAGGTGAAAGTCCGATCT	0.695	0.892	0.122	0.729	0.432	1.07	0.609	2.04	3.75	2.83	2.68	1.46	0.656	0.391	0.443	0.585	0.0342	0.804	0.732	0.542
TCGAGTAGATTAGTCGGGGCATTCAGCCAACATA	-0.148	-0.282	-0.477	0.225	-1.13	-0.142	-0.45	0.0888	0.947	0.374	0.609	-0.356	-0.764	-0.113	-0.53	-0.262	-0.468	-0.389	-0.665	-0.416
CGTCCAATGTCAAGGTCAGTGAAAGAGACTCGAA	2.47	1.92	0.422	1.76	0.286	2.67	0.791	1	-0.104	0.482	0.498	1.27	0.404	-0.348	2.25	2.17	0.697	2.26	0.775	3.69
CTAGACAGGTGAGAAGGTAACTCAGCCTCGATTA	-0.0745	-0.0361	-0.246	-0.171	-0.733	0.677	0.508	0.818	0.0715	0.577	0.878	0.891	0.184	-0.714	0.258	-0.111	0.0997	-0.121	-0.138	0.44
ATACCAAGGTGATCGTGAGGTCGTTTATACTAAC	1.68	1.66	1.35	1.74	0.0373	1.69	0.492	0.454	-0.0827	0.159	0.676	1.12	0.496	0.607	0.889	3.27	2.05	2.19	0.982	1.51
TAGCCTAGGTCATTCAGGTGCCAGTATAGAAAGC	4.93	3.74	0.777	2.77	0.913	3.55	1.87	2.27	0.493	1.54	1.57	2.83	0.483	-0.0925	1.13	2.17	0.327	2.34	-0.175	3.6
TCTTGTAGATCAAGCAGGTTAAGCAAGCCTGAGT	0.175	0.151	-0.473	0.104	-0.672	0.618	-0.429	1.09	2.44	1.39	1.65	0.529	-0.37	-0.0257	-0.443	0.0788	-0.00179	0.628	-0.655	0.278
CGTCCAAGGCCAGAGAGGTCAGTGAATGCCGAGT	1.34	1.44	0.491	1.74	-0.859	2.28	0.0517	0.653	-0.871	-0.148	0.239	0.381	-0.198	-1.31	0.821	3.1	3.64	2.39	-0.0907	3.41
GCTCGGAGGACAATGTCAGAGCTTTGTCCGTAGA	-0.623	-0.613	-0.612	-0.519	-0.999	-0.586	-0.765	-0.898	-1.25	-1.01	-0.596	-0.513	-1.4	-0.198	-1.02	-0.494	-0.648	-0.772	-1.31	0.788
ACTTACGGGTCAACGAGGTTATAGGACGCGTATA	5.95	5.07	0.89	4.43	0.538	5.78	5.7	5.53	2.04	4.25	3.03	4.18	1.47	0.791	2	5.08	2.36	5	1.18	4.41
TCTGCAAGGTCAACGATGGTCAGCTAATCTGCTA	6.64	5.29	0.751	4.06	0.582	5.41	4.78	4.95	2.86	4.09	3.02	3.91	-0.02	-0.552	2.84	4.57	0.31	4.65	0.319	5.27
CGTCAAAGTTCAACAAAGGTAACGTAAAGCACGC	7.15	6.13	3.38	3.9	1.98	4.83	5.08	5.42	2.27	4.23	0.464	2.37	1.21	0.778	3.04	5.18	3.03	4.08	1.53	5.32
TCATGTAGGTAAATGCTAGGTGAAAGTCCGATCT	0.737	0.46	0.144	0.503	0.151	1.33	0.723	2.1	2.88	2.6	4.15	3.44	0.811	1.12	0.796	0.502	0.512	0.568	1.39	0.378
ATCTCTATGTAACCAAGTTCAGTGAATGCCGAAC	0.239	0.344	0.727	0.489	0.572	0.351	0.288	0.822	0.337	0.387	-0.0629	0.707	0.85	1.12	0.121	1.66	1.51	0.419	0.407	0.755
TAGCCTAGGTCATTCAGTGGCCAGTATAGAAAGC	4.21	3.55	0.592	2.39	0.554	3.44	1.95	2.24	0.522	1.51	1.37	2.7	0.204	-0.521	1.28	1.66	-0.355	2.22	-0.566	3.65
CCTAGCAGGCCTATCTGGGTCACTCAAGGCTTGA	0.317	0.546	-0.58	0.838	-1.2	3.07	1.7	2.01	-0.0826	1.15	3.65	4.63	-0.467	-0.863	0.541	0.789	-0.468	1.38	-0.645	0.909
TTACCAACGTGAAAGGTCGTTGATGCACGCCTTG	1.28	1.48	0.436	1.66	-0.169	2.84	2.46	4.26	2.49	4.17	0.0227	1.04	0.702	-0.158	1.27	2.14	0.445	2.24	0.296	1.66
ATATGTAGGTTATCGGGACATTCAGTTTGCGCAT	0.568	0.813	0.715	0.858	0.692	3.3	5.05	4.45	2.25	3.45	7.42	6.98	2.35	2.08	2.64	0.647	1.45	0.532	1.55	1.06
ATCGAAAAGTCGAGGTGAGTATAGAGAAAGGGAA	0.304	0.67	-0.216	-0.238	-0.0548	0.326	0.344	-0.139	0.203	-0.312	-0.205	0.704	1.25	-0.338	0.107	-0.235	0.048	0.0313	-0.268	0.639
CGAACTAGGTCATCCAGGACAGTGTATACATTGA	4.45	2.66	0.861	2.24	0.0566	4.61	7.47	6.1	3.25	5.65	8.32	8.01	2.41	1.17	1.54	2.03	1.29	2.33	0.356	4.02
